In all, about 140,000 sequences were measured (“enrichment ratio after two sorts for PhoP signalling”: median about 0, highest 2% from about 11 on). The entries come from a sample that favours the highest values as a whole.
B1: PhoQ; a variant is named by its letters at X, in order, P23837 (parent)
chain: MKKLLRLFFPLSLRVRFLLATAAVVLVLSLAYGMVALIGYSVSFDKTTFRLLRGESNLFYTLAKWENNKLHVELPENIDKQSPTMTLIYDENGQLLWAQRDVPWLMKMIQPDWLKSNGFHEIEADVNDTSLLLSGDHSIQQQLQEVREDDDDAEMTHSVAVNVYPATSRMPKLTIVVVDTIPVELKSSYMVWSWFIYVLSANLLLVIPLLWVAAWWSLRPIEALAKEVRELEEHNRELLNPATTRELTSLVRNLNRLLKSERERYDKYRTTLTDLTHSLKTPLXXLQXXLRSLRSEKMSVSDAEPVMLEQISRISQQIGYYLHRASMRGGTLLSRELHPVAPLLDNLTSALNKVYQRKGVNISLDISPEISFVGEQNDFVEVMGNVLDNACKYCLEFVEISARQTDEHLYIVVEDDGPGIPLSKREVIFDRGQRVDTLRPGQGVGLAVAREITEQYEGKIVAGESMLGGARMEVIFGRQHSAPKDE

Variants of: B1
Experiment: enrichment ratio after two sorts for PhoP signalling (ratio (wild type AVST 3.29)); higher = more functional
Conditions: with PhoP (E. coli)

Row | Variant | enrichment ratio
1 | PHTQ | ≤ 0.25
2 | FFAL | ≤ 0.25
3 | QGAL | 15.6
4 | QAAL | 3.3
5 | LMWN | ≤ 0.25
6 | HINH | ≤ 0.25
7 | KPLN | ≤ 0.25
8 | KSLS | ≤ 0.25
9 | TSWI | 3.63
10 | KSLA | ≤ 0.25
11 | TSLA | 16.6
12 | TSLN | 16.9
13 | FSLT | 7.83
14 | KSLN | ≤ 0.25
15 | KSLT | ≤ 0.25
16 | FSLS | 9.54
17 | NSLN | ≤ 0.25
18 | TSLS | 15.9
19 | TSLT | 13.3
20 | YNRN | ≤ 0.25
21 | VLSY | 0.334
22 | DDLI | ≤ 0.25
23 | ARIV | ≤ 0.25
24 | HMEL | ≤ 0.25

Row | Variant | enrichment ratio
25 | PRTC | ≤ 0.25
26 | INYQ | ≤ 0.25
27 | ICWY | ≤ 0.25
28 | RSTG | ≤ 0.25
29 | YLPW | ≤ 0.25
30 | WEVD | ≤ 0.25
31 | ANLP | ≤ 0.25
32 | GSLF | 11.4
33 | GSFM | ≤ 0.25
34 | GSGM | 8.45
35 | GSLM | 20.9
36 | GNLF | 6.83
37 | TPLF | ≤ 0.25
38 | KGAD | ≤ 0.25
39 | MQRI | ≤ 0.25
40 | EYAR | ≤ 0.25
41 | AEMG | 14.3
42 | AIYG | 0.334
43 | AEEG | ≤ 0.25
44 | AEYG | 36.3
45 | AEMF | ≤ 0.25
46 | AEHG | ≤ 0.25
47 | AEIG | 21.9
48 | AEMS | 31

Row | Variant | enrichment ratio
49 | AEGG | ≤ 0.25
50 | ADYG | ≤ 0.25
51 | AEMT | 5.41
52 | QPAL | ≤ 0.25
53 | QTTM | ≤ 0.25
54 | SAVI | 3.04
55 | NWIW | ≤ 0.25
56 | RGNN | ≤ 0.25
57 | GTDL | ≤ 0.25
58 | AEMA | 25.6
59 | AGMA | 5.7
60 | AEGA | 11
61 | IMTE | ≤ 0.25
62 | PMNV | ≤ 0.25
63 | YHPY | ≤ 0.25
64 | TNGH | 7.13
65 | KASI | ≤ 0.25
66 | TATC | 7.1
67 | TATH | 3.27
68 | TASK | 0.795
69 | TATS | 19.8
70 | TASI | 12.5
71 | NASI | ≤ 0.25
72 | NASS | ≤ 0.25

Row | Variant | enrichment ratio
73 | QASI | 12.8
74 | TASS | 13.4
75 | QRSI | ≤ 0.25
76 | KASS | 1.62
77 | MVMH | ≤ 0.25
78 | DHNH | ≤ 0.25
79 | TASC | 12.7
80 | KATG | ≤ 0.25
81 | NASC | ≤ 0.25
82 | KASC | ≤ 0.25
83 | TATG | 18
84 | NATG | ≤ 0.25
85 | FSNY | ≤ 0.25
86 | TWVT | ≤ 0.25
87 | GTIG | 1.96
88 | GCCI | 5.84
89 | GCCG | 18.1
90 | QCCG | ≤ 0.25
91 | GCGG | ≤ 0.25
92 | GCMG | 16.9
93 | GCVG | ≤ 0.25
94 | GQIV | 0.651
95 | GNIG | 1.98
96 | GYIG | ≤ 0.25

Row | Variant | enrichment ratio
97 | GQIG | 23.8
98 | GCIG | 12.8
99 | LGAY | ≤ 0.25
100 | SVEV | ≤ 0.25
101 | YSQV | ≤ 0.25
102 | KMDL | ≤ 0.25
103 | NRSD | ≤ 0.25
104 | TNRT | ≤ 0.25
105 | FPTD | ≤ 0.25
106 | IEAY | ≤ 0.25
107 | AHTL | 6.56
108 | AVWL | ≤ 0.25
109 | MKTL | ≤ 0.25
110 | TKTL | 16
111 | AITL | 24.3
112 | AETL | 15.1
113 | HKTL | ≤ 0.25
114 | AMTL | 4.39
115 | AVEL | ≤ 0.25
116 | AVTL | 12.5
117 | MHYL | ≤ 0.25
118 | ALHS | ≤ 0.25
119 | THYA | ≤ 0.25
120 | TPED | ≤ 0.25

Row | Variant | enrichment ratio
121 | WDQY | ≤ 0.25
122 | IFCF | ≤ 0.25
123 | ADTL | ≤ 0.25
124 | ALTL | 15.2
125 | ASEL | 3.67
126 | KLTL | ≤ 0.25
127 | LLTL | ≤ 0.25
128 | VRTL | ≤ 0.25
129 | ANTL | 12.9
130 | AWTL | ≤ 0.25
131 | AKTL | 12.5
132 | KKTL | ≤ 0.25
133 | ASTL | 20.2
134 | LLVY | ≤ 0.25
135 | YYRY | ≤ 0.25
136 | RSKL | ≤ 0.25
137 | EIAA | ≤ 0.25
138 | SNVV | 7.87
139 | ACTK | 4.69
140 | ACTL | 15.2
141 | AGAW | ≤ 0.25
142 | PHQA | ≤ 0.25
143 | GNCW | ≤ 0.25
144 | GVCW | 11.5

Row | Variant | enrichment ratio
145 | GQCI | 2.43
146 | GQCG | 16.6
147 | GQWG | ≤ 0.25
148 | GQCS | 4.33
149 | PNCG | ≤ 0.25
150 | NVCW | ≤ 0.25
151 | PWCG | ≤ 0.25
152 | GTCG | 7.53
153 | GVCG | 12.7
154 | GQCE | 21.9
155 | TNLK | ≤ 0.25
156 | EITI | ≤ 0.25
157 | RPCA | ≤ 0.25
158 | WVGL | ≤ 0.25
159 | NTRE | ≤ 0.25
160 | RRCS | ≤ 0.25
161 | NLFK | ≤ 0.25
162 | SDVW | ≤ 0.25
163 | PHGP | ≤ 0.25
164 | TMNC | 15.3
165 | TMGC | 11.3
166 | DMNC | ≤ 0.25
167 | QGGC | 19.5
168 | QPGC | ≤ 0.25

Row | Variant | enrichment ratio
169 | KMNC | ≤ 0.25
170 | KCGC | ≤ 0.25
171 | TMNK | ≤ 0.25
172 | TMPC | ≤ 0.25
173 | TMTC | 13.5
174 | FFGC | ≤ 0.25
175 | NHGC | ≤ 0.25
176 | EFVE | ≤ 0.25
177 | GASP | ≤ 0.25
178 | HAHN | ≤ 0.25
179 | NMLC | ≤ 0.25
180 | VEGC | ≤ 0.25
181 | DMLC | ≤ 0.25
182 | TCGC | 23.2
183 | MIGC | 41.4
184 | MITC | ≤ 0.25
185 | TMGQ | 5.04
186 | TMLC | 13.8
187 | GMGC | ≤ 0.25
188 | TMGA | 17.5
189 | MEGC | ≤ 0.25
190 | TMPP | ≤ 0.25
191 | ATVL | 4.07
192 | EFKF | ≤ 0.25

Row | Variant | enrichment ratio
193 | SCEM | ≤ 0.25
194 | TMTS | 11.7
195 | TMKR | ≤ 0.25
196 | NQGC | ≤ 0.25
197 | CFGC | ≤ 0.25
198 | TMPI | ≤ 0.25
199 | TMCR | 20.7
200 | TGGC | 11.2
201 | THGC | 5.27
202 | TMWA | ≤ 0.25
203 | TMQR | 8.83
204 | AQGC | 12.4
205 | AIGC | 5.62
206 | RMSH | ≤ 0.25
207 | QWWT | ≤ 0.25
208 | TGKL | ≤ 0.25
209 | NNCI | ≤ 0.25
210 | HTDV | ≤ 0.25
211 | IQST | ≤ 0.25
212 | SVER | ≤ 0.25
213 | HCRQ | ≤ 0.25
214 | NKWN | ≤ 0.25
215 | SRGC | ≤ 0.25
216 | TAGC | 13.9

Row | Variant | enrichment ratio
217 | VGGC | ≤ 0.25
218 | KSGC | ≤ 0.25
219 | SSGC | 13.8
220 | KAGC | ≤ 0.25
221 | TDGC | 17.1
222 | LTGC | ≤ 0.25
223 | FDGC | ≤ 0.25
224 | MLHI | 1.88
225 | WSGR | ≤ 0.25
226 | TCPW | ≤ 0.25
227 | LTCV | ≤ 0.25
228 | RIDL | ≤ 0.25
229 | TYQH | ≤ 0.25
230 | CKSI | ≤ 0.25
231 | WTRS | ≤ 0.25
232 | TFHR | ≤ 0.25
233 | YNLV | 1.85
234 | DWIL | ≤ 0.25
235 | DWSY | ≤ 0.25
236 | LAAY | ≤ 0.25
237 | NHQY | ≤ 0.25
238 | SHQY | ≤ 0.25
239 | NVSY | ≤ 0.25
240 | TQII | 15.7

Row | Variant | enrichment ratio
241 | TQAY | 17
242 | FQII | ≤ 0.25
243 | THQY | 15
244 | TQSY | 12.3
245 | FQAY | ≤ 0.25
246 | TQID | ≤ 0.25
247 | EFDW | ≤ 0.25
248 | DSGT | ≤ 0.25
249 | HYAH | ≤ 0.25
250 | YAPS | 0.949
251 | YQLH | 0.516
252 | HVYR | ≤ 0.25
253 | TVQY | 19.2
254 | KSQY | ≤ 0.25
255 | LAQY | ≤ 0.25
256 | TSQY | 13.5
257 | MMQY | ≤ 0.25
258 | TQQY | 15.1
259 | NVQY | ≤ 0.25
260 | TQEY | ≤ 0.25
261 | SPQY | ≤ 0.25
262 | VSHP | ≤ 0.25
263 | ARTY | ≤ 0.25
264 | IGHH | 2.36

Row | Variant | enrichment ratio
265 | LVAL | ≤ 0.25
266 | YMKE | ≤ 0.25
267 | RLRC | ≤ 0.25
268 | VTML | 15.3
269 | VFML | ≤ 0.25
270 | VSML | 15.7
271 | VTEL | ≤ 0.25
272 | FQML | 0.396
273 | QSML | 3.2
274 | RSML | ≤ 0.25
275 | FSML | 12.7
276 | YSML | 14.4
277 | VYML | ≤ 0.25
278 | LPWT | ≤ 0.25
279 | DNAA | ≤ 0.25
280 | DPIA | ≤ 0.25
281 | GRAC | ≤ 0.25
282 | KSML | ≤ 0.25
283 | NSML | 4.86
284 | TSML | 17.8
285 | PARS | ≤ 0.25
286 | QYPA | ≤ 0.25
287 | YART | ≤ 0.25
288 | QKCC | ≤ 0.25

Row | Variant | enrichment ratio
289 | PVGG | ≤ 0.25
290 | KIGQ | ≤ 0.25
291 | NVGG | ≤ 0.25
292 | TVGG | 16.2
293 | TVGQ | 15.3
294 | HCGQ | ≤ 0.25
295 | ELLA | ≤ 0.25
296 | RCNM | ≤ 0.25
297 | THRA | ≤ 0.25
298 | PAWH | ≤ 0.25
299 | THDV | ≤ 0.25
300 | RHTL | ≤ 0.25
301 | TGCT | 1.82
302 | GNCT | 10.8
303 | TEQT | 23.1
304 | GGCT | 15.6
305 | AIQT | ≤ 0.25
306 | TKTS | 11.9
307 | KRQT | ≤ 0.25
308 | AKTS | 5.9
309 | RIQT | ≤ 0.25
310 | NEQT | ≤ 0.25
311 | TIQT | 12.7
312 | MKTS | ≤ 0.25

Source: a collection of fitness landscapes (doi:10.1126/science.1257360)
